The nature of assay [1]: rapamycin-like changes in RPL19A-GFP expression – cell-based, S. cerevisiae, multiplex flow cytometry, primary screen (AID 1862; in the data active = percent of DMSO control GFP below about 86%;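 also: lower values mimic rapamycin by blocking the RPL19A rise seen in DMSO cells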). The conditions noted are these: S. cerevisiae RPL19A-GFP strain, flow cytometry fluorescence, 3 h; at 10 µM; stronger effect = lower value.
Assay [2] in a line: TOR pathway GLN3 branch reporter MEP2-GFP changes – S. cerevisiae, multiplex flow cytometry, primary screen (AID 1867;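 active = GFP response, as percent of the DMSO control, above the screen-wide mean plus 3 SD, about 139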;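 also: median GFP channel fluorescence of barcode-gated MEP2-GFP cells measured by flow cytometry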). The conditions noted are these: S. cerevisiae MEP2-GFP strain, 3 h, at 10 µM, stronger effect = higher value, 100% means same as DMSO wells. (In general: In flow cytometry, cells or beads pass a laser one at a time.)
Assay [3] is described as follows: TOR pathway RTG branch CIT2 reporter changes – S. cerevisiae, GFP fusion, multiplex flow cytometry, primary screen (AID 1870;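 active = percent response above a set limit, the screen-wide mean plus 3 SD, cut at about 130% in these data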;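 also: barcoded CIT2-GFP strain pooled with four other GFP strains with rapamycin as positive control; median GFP fluorescence per well over plate mean of DMSO wells so 100% = DMSO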). The conditions noted are these: S. cerevisiae CIT2-GFP expression, 3 h, at 10 µM, stronger effect = higher value.
Assay [4] can be described thus: TOR pathway LAP4-GFP level changes – S. cerevisiae, multiplex flow cytometry, primary screen (AID 1873;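 active = GFP signal, as percent of the solvent control, above the screen mean plus 3 SD, about 149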). The conditions noted are these: S. cerevisiae LAP4-GFP expression, 3 h, at 10 µM, stronger effect = higher value.
Assay [5] is described as follows: yeast AGP1-GFP level changes, GLN3 branch – cell-based, multiplex flow cytometry, S. cerevisiae, primary screen (AID 1887;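 active = GFP signal above the screen-wide mean plus 3 SD, that is over about 124.5% of the solvent control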;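 also: AGP1-GFP fusion strain of S. cerevisiae within a five-strain barcoded multiplex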). The following applies: 3 h, at 10 µM, stronger effect = higher value.
Assay [6] is described as follows: reduced mouse 2C T cell binding to pMHC/ICAM-1 vesicles – MLPCN validation set, flow cytometry, LFA-1/ICAM-1 modulator project, pilot screen (AID 2523;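 active = response below a set limit, under 55% cells CD8-positive and vesicle-bound, and CD8 cells' 90th-percentile brightness under 279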;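 as to vesicle binding response: mean PE anti-B7-1 fluorescence of CD8+ cells relative to row control; 100% = QL9-loaded vesicles with DMSO vehicle in the same plate row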). The following applies: 2C mouse CD8+ T cells, at 7 µM, stronger effect = lower value; double positive events: measured here: CD8+/vesicle+ event percentage.
Assay [7] concerns the target Integrin beta-1 (Homo sapiens) + Integrin alpha-4 (Homo sapiens) (UniProt P13612+P05556). As to the kind of experiment: alpha4beta1 integrin LIBS antibody binding reduction – U937 cells, HUTS-21 mAb, flow cytometry, validation set, VLA-4 allosteric modulator project, pilot screen (AID 2674).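 Also: antibody binding induced by the VLA-4 ligand LDV present at three times its Kd; 0% = LDV ligand with antibody and no compound and 100% = antibody without LDV.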 The following applies: HUTS-21 LIBS mAb binding, at 6.7 µM, stronger effect = higher value, binding induced by LDV ligand.

Assay [8] can be described thus: calorie-restriction mimetic ROS inhibitors, yeast – validation compound set, pilot screen (AID 2706;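 active = superoxide response below 65% of plate, a cut near 3 SD across the whole screen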;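 also: yeast exposed to compound for one week at 30 degrees C before staining; 100% = mean of all compound wells on the same plate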). The following applies: S. cerevisiae aging, superoxide DHE fluorescence; at 10 µM; stronger effect = lower value.
In assay [9] the target is Beta-adrenergic receptor kinase 1 (Homo sapiens) (UniProt P25098). As to the kind of experiment: GRK2 binders displacing RNA aptamer, biochemical, validation, human GRK2, bead flow cytometry (AID 488806;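 active = aptamer binding inhibition above 30%, about 3 SD of noise from non-fluorescent compounds; inactive = inhibition at or below 30%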). The following applies: bead-bound GRK2, FAM-aptamer displacement, at 10 µM, stronger effect = higher value.
Assay [10] addresses Beta-2 adrenergic receptor (Homo sapiens) (UniProt P07550). As to the kind of experiment: agonist-induced loss of surface beta2AR – cell-based, FAP fluorogen, flow cytometry, validation set, pilot screen (AID 504459;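 active = percent response above 42, roughly 3 SD of non-fluorescent test compounds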;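 also: agonist-driven loss of surface beta2AR via internalization measured by FAP dye flow cytometry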). The conditions noted are these: Am2.2-beta2AR cells, at 10 µM, stronger effect = higher value.
Assay [11] addresses AP-2 complex subunit beta (Homo sapiens) (UniProt P63010). As to the kind of experiment: beta-arrestin/AP2 interaction blockers – biochemical, validation set, GST-AP2 beads, flow cytometry, pilot screen (AID 504541;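 active = inhibition above 54%, about 3 SD of non-fluorescent compounds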;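 also: AP2 carries R879A mutation and is captured from E. coli lysate; bead-bound FITC arrestin peptide fluorescence measuring arrestin peptide binding to AP2; 0% = DMSO wells and 100% = excess unlabeled arrestin peptide control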). The conditions noted are these: FITC arrestin peptide, at 10 µM, stronger effect = higher value, AP2 beta2 appendage fragment, R879A mutant.
Assay [12] can be described thus: cytosolic pH regulators acting via V-ATPase – S. cerevisiae, pHLuorin, HTS validation (AID 504600; in the data active = response above about 15%;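 also: plate controls were DMSO for no effect and reference compound for full effect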). The following applies: V-ATPase proton transport, at 10 µM, stronger effect = higher value.
In assay [13] the test system is anti-desmoglein-3 scFv antibody binding to human DSG3. As to the kind of experiment: blockers of pathogenic pemphigus antibody–desmoglein-3 binding – biochemical, validation compound set, bead-based, flow cytometry, pilot screen (AID 588368;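 active = binding below the plate cutoff, the plate median minus 3 SD, with a reading above zero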;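 also: signal is the median channel fluorescence of bead-bound GFP antibody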). The conditions noted are these: Protein G beads, DSG3-Fc, scFv-GFP binding, at 10 µM, stronger effect = lower value.
Assay [14] in a line: Nile Red efflux blockade in pump-expressing yeast – validation compound set, multiplex, phenotypic, pilot screen (AID 588506;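 active = efflux inhibition above 0.42, the validation set average plus 4 SD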;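 also: Nile Red retained in cells so higher fluorescence means more efflux inhibition; 0 = negative control wells and 1 = enniatin B 25 µM full block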). The conditions noted are these: S. cerevisiae pump-expressing triplex, Nile Red efflux flow cytometry; at 10 µM; stronger effect = higher value; the pumps come from Candida albicans.
Assay [15] deals with ATP-binding cassette sub-family B member 6 (Homo sapiens) (UniProt Q9NP58). Description: blockers of ABCB6-driven porphyrin uptake – K562-ABCB6 cells, flow cytometry, validation set, pilot screen (AID 588550;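 active = inhibition above the screen-wide mean plus 3 SD, about 51%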;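 also: 0% = DMSO wells and 100% = benzethonium chloride 70 µM positive control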). The conditions noted are these: K562-ABCB6 porphyrin accumulation, 1 h, at 10 µM, stronger effect = higher value.
Assay [16] can be described thus: AML differentiation inducers, ER-HoxA9 marrow cells – cell-based, GFP/MAC1 double positive, flow cytometry, validation set, primary screen (AID 588685;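 active = differentiation response of at least 50%, scaled between solvent and reference control, from cells with both markers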;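 also: compound exposure lasts four days before antibody staining and flow analysis; 0% = DMSO wells and 100% = 5 µM fulvestrant positive control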). The conditions noted are these: stronger effect = higher value, normalized: vehicle 0, fulvestrant 100.

Results filed as inconclusive are left out. Activity calls are given as the source filed them.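 The calls were made as follows, unless noted: active = inhibition above 50%, about 3 SD of the validation set; inactive = the rest.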

Sequence of Beta-adrenergic receptor kinase 1 (Homo sapiens) (P25098 whole entry, looked up): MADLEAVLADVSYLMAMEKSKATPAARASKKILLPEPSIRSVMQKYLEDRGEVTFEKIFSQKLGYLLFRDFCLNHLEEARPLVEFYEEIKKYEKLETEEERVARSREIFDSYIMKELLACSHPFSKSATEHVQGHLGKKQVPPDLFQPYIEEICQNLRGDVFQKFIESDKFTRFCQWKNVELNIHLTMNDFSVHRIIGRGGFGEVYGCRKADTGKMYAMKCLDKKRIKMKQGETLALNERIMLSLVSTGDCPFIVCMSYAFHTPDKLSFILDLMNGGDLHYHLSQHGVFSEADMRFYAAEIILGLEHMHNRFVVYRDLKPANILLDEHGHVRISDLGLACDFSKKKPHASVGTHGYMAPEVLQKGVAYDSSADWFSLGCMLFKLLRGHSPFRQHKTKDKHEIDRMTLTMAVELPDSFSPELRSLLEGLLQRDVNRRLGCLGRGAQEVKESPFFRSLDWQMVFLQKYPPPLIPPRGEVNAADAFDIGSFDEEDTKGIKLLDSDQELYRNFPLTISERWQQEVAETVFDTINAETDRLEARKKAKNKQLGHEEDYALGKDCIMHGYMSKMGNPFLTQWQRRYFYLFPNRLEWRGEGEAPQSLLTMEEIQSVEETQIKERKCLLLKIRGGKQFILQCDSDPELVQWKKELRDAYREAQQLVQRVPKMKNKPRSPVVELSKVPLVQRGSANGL
Sequence of AP-2 complex subunit beta (Homo sapiens) (P63010 whole entry, looked up, the tested form may be a part, one chain of several): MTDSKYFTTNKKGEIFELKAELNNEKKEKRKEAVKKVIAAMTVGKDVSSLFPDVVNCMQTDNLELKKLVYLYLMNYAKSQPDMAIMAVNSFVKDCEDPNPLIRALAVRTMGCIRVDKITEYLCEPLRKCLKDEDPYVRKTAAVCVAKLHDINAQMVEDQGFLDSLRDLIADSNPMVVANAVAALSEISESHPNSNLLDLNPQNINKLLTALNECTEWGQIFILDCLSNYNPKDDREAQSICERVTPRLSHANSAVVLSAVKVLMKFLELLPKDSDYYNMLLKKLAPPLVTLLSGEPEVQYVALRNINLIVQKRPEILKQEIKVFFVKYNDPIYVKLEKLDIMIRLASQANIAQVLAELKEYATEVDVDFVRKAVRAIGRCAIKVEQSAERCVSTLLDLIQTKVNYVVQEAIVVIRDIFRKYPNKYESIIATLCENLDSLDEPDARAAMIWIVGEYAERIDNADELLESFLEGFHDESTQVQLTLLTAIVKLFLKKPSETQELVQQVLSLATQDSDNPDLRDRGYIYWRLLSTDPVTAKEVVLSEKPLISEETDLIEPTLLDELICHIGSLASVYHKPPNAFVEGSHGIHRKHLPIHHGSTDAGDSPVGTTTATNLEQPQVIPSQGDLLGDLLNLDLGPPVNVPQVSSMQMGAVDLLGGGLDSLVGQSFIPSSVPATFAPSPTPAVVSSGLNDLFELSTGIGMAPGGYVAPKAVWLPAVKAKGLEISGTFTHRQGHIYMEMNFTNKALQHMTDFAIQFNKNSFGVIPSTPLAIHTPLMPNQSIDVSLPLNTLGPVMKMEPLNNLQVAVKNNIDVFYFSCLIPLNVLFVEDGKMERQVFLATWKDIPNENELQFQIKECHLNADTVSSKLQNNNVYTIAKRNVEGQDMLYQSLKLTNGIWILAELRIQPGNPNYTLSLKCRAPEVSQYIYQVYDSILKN
Sequence of Integrin beta-1 (Homo sapiens) + Integrin alpha-4 (Homo sapiens) (P05556 whole entry, looked up): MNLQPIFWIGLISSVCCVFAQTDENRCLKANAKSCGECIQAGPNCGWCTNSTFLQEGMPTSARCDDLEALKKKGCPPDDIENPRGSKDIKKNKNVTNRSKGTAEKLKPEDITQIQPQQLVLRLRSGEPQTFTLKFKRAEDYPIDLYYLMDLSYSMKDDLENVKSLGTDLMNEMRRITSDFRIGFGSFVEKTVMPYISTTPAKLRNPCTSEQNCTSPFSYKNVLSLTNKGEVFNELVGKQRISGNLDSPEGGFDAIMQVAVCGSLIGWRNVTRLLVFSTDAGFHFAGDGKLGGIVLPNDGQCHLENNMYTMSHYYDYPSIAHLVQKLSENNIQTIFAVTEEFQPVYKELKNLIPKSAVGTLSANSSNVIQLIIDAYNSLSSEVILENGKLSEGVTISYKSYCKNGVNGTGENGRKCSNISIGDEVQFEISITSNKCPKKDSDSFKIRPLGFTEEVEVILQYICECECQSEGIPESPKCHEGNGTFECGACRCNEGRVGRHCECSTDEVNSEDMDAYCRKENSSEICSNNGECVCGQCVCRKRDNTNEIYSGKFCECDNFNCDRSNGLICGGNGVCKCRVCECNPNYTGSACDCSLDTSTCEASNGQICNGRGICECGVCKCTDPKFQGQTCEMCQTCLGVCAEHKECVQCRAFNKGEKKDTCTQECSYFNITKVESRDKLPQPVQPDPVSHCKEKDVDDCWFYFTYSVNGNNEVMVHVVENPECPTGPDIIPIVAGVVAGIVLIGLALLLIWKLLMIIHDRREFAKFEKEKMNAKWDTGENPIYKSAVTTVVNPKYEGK
Sequence of Integrin beta-1 (Homo sapiens) + Integrin alpha-4 (Homo sapiens) (P13612 whole entry, looked up): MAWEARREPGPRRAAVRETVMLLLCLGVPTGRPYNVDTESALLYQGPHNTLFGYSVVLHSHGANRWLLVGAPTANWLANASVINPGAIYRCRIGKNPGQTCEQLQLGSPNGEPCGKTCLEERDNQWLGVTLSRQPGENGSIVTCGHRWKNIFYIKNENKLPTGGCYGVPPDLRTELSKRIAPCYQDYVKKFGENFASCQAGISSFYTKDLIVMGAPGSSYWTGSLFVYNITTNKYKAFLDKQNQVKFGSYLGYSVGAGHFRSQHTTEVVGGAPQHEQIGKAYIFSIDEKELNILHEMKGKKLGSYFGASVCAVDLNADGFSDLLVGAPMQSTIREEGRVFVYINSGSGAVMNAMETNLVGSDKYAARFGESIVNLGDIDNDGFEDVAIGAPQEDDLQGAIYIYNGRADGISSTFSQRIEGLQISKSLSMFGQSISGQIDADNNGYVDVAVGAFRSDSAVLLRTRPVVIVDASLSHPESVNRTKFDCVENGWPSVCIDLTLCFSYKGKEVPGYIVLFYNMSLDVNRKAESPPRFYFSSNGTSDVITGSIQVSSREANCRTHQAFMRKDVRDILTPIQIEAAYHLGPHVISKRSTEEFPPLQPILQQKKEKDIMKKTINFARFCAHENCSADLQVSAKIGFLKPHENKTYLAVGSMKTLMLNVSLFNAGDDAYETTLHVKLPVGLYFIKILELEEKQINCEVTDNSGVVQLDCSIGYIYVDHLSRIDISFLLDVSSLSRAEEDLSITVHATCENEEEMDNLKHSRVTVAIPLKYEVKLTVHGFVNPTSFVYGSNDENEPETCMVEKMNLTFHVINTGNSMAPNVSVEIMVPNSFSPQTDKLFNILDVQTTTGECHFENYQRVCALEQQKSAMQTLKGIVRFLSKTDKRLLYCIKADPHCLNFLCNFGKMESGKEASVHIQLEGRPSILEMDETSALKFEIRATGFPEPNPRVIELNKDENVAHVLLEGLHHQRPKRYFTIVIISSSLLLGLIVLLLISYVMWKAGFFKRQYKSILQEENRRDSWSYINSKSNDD
Sequence of Beta-2 adrenergic receptor (Homo sapiens) (P07550 whole entry, looked up): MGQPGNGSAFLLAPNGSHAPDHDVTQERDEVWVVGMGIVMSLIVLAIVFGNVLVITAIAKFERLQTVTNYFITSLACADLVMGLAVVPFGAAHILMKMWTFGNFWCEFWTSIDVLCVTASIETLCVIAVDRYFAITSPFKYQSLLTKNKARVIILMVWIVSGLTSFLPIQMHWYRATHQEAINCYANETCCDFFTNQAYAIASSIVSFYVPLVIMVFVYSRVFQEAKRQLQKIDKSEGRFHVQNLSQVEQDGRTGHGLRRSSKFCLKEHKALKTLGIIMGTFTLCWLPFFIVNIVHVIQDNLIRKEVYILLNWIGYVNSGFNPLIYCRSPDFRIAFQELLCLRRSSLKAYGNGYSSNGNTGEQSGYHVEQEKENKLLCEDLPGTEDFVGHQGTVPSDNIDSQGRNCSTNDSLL
Sequence of ATP-binding cassette sub-family B member 6 (Homo sapiens) (Q9NP58 whole entry, looked up): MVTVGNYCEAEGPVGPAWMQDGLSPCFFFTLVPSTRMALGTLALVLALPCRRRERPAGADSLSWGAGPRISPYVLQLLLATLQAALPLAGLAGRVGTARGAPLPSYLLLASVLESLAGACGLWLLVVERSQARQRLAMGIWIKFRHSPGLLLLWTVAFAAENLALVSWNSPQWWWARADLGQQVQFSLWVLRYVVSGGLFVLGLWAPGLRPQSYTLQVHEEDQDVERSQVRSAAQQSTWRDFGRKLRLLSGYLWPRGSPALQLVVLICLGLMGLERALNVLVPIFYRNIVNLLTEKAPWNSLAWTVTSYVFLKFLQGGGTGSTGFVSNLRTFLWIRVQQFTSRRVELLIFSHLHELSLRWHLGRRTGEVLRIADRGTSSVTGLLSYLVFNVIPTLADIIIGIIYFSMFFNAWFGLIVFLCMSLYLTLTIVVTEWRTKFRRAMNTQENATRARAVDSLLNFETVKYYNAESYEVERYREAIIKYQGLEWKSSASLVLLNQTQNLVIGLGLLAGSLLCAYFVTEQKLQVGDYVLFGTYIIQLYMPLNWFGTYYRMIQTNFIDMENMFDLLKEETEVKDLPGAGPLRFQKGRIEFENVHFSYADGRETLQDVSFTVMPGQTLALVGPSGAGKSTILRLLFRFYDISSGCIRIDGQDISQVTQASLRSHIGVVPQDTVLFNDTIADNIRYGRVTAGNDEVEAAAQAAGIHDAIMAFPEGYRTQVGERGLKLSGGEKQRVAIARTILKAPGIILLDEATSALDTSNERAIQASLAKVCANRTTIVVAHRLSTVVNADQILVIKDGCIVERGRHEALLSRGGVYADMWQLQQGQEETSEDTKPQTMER

`Nc1ccc(-c2nc3ncccc3o2)c(Cl)c1`: the percent of DMSO control GFP in assay [1] is 97.8% (inactive). Besides, the GFP response vs DMSO in [2] is 103% (inactive); in assay [4], 112% (inactive). Also, the percent response of DMSO control in assay [3] was 97.7% (inactive). Moreover, the GFP response, % of DMSO in [5] is 98.6% (inactive). Besides, the double positive events in [6] worked out at 56.7%. In assay [6], the vesicle binding response is 243% (inactive). In addition, the inhibition in assay [7] was -15.4% (inactive); in [11] it was -5.26% (inactive); in [15], 6% (inactive). In addition, in assay [8], the superoxide response (% of plate) is 118% (inactive). The aptamer binding inhibition in assay [9] was 0% (inactive). For the same molecule, the response was 0.9% (inactive) in assay [10] and 61.4% (active) in [12]. The binding (% of control) in [13] was 103% (inactive). For the same molecule, in assay [14], the efflux inhibition (fraction of control) was 0.15 (inactive). Besides, the differentiation response in [16] is 4% (inactive).

Consider `COc1ccc(C(=O)NCCC2=CCCCC2)cc1[N+](=O)[O-]`, for which the percent of DMSO control GFP in assay [1] is 107% (inactive). Besides, the results for the GFP response vs DMSO in assay [2] and in assay [4] were 104% (inactive) and 114% (inactive), respectively. The percent response of DMSO control in assay [3] was 106% (inactive). Further, in assay [5], the GFP response, % of DMSO was 106% (inactive). Further, the double positive events in assay [6] was found to be 62.5%. Further, in assay [6], the vesicle binding response is 194% (inactive). The inhibition is 12.3% (inactive) in assay [7], 15.5% (inactive) in assay [11] and 5% (inactive) in assay [15]. For the same molecule, the superoxide response (% of plate) in [8] was 99.5% (inactive). Moreover, in assay [9], the aptamer binding inhibition is 1% (inactive). Also, the response was -5.02% (inactive) in assay [10] and -2.15% (inactive) in assay [12]. For the same molecule, the binding (% of control) in assay [13] was 97.5% (inactive). Further, in assay [14], the efflux inhibition (fraction of control) was 1.08 (active). The differentiation response in [16] was -3.11% (inactive).

Consider `O=C(NCCNc1ccc(Cl)cc1[N+](=O)[O-])c1cccnc1`, for which, in assay [1], the percent of DMSO control GFP was 100% (inactive). For the same molecule, the results for the GFP response vs DMSO in [2] and in assay [4] were 102% (inactive) and 106% (inactive), respectively. Also, the percent response of DMSO control in assay [3] was 102% (inactive). The GFP response, % of DMSO in assay [5] was 98.9% (inactive). The double positive events in assay [6] worked out at 57.5%. Also, in [6], the vesicle binding response was 13.3% (inactive). Also, the inhibition in assay [7] was 5.41% (inactive); in assay [11], 20% (inactive); in assay [15], 4% (inactive). For the same molecule, in assay [8], the superoxide response (% of plate) is 102% (inactive). Further, the aptamer binding inhibition in assay [9] is -6% (inactive). The response in [10] was -6.88% (inactive); in assay [12], 0.22% (inactive). In addition, in [13], the binding (% of control) was 100% (inactive). For the same molecule, in assay [14], the efflux inhibition (fraction of control) was -0.22 (inactive). For the same molecule, the differentiation response in assay [16] is 8.02% (inactive).

Consider `COc1ccc2c3c([nH]c2c1)C1(NCC3)C(=O)Nc2ccccc21` (stereo not given), for which the percent of DMSO control GFP in assay [1] was 95.4% (inactive). The figures for the GFP response vs DMSO in [2] and in [4] were 105% (inactive) and 103% (inactive), respectively. Moreover, the percent response of DMSO control in assay [3] is 89.1% (inactive). In assay [5], the GFP response, % of DMSO was 101% (inactive). The molecule further showed a double positive events in assay [6] of 59.5%. Further, the vesicle binding response in [6] was 175% (inactive). For the same molecule, the inhibition in assay [7] was -15.4% (inactive); in assay [11], 10.3% (inactive); in [15] it was -6% (inactive). Further, the superoxide response (% of plate) in [8] was 97.3% (inactive). In addition, in assay [9], the aptamer binding inhibition was 0% (inactive). Further, the response is -10.9% (inactive) in assay [10] and -0.21% (inactive) in assay [12]. Further, the binding (% of control) in [13] is 97.6% (inactive). Besides, the efflux inhibition (fraction of control) in [14] was 0.05 (inactive). Besides, in [16], the differentiation response was 10.4% (inactive).

In the case of `COC(=O)c1cc(Br)c(=O)n(CCc2ccc(O)cc2)c1`, the percent of DMSO control GFP in assay [1] was 95.2% (inactive). For the same molecule, the GFP response vs DMSO in assay [2] is 109% (inactive); in assay [4], 123% (inactive). For the same molecule, the percent response of DMSO control in assay [3] is 93.9% (inactive). Further, the GFP response, % of DMSO in assay [5] was 99.7% (inactive). The molecule also returned a double positive events in [6] of 57.8%. The vesicle binding response in assay [6] was 234% (inactive). Further, the results for the inhibition in assay [7], in [11] and in assay [15] were 6.4% (inactive), 4.99% (inactive) and 8% (inactive), respectively. The superoxide response (% of plate) in [8] is 103% (inactive). In assay [9], the aptamer binding inhibition was 5% (inactive). Also, the response in [10] was -13.9% (inactive); in assay [12], -0.03% (inactive). Also, in assay [13], the binding (% of control) is 96.8% (inactive). The efflux inhibition (fraction of control) in [14] is -0.17 (inactive). For the same molecule, the differentiation response in assay [16] was -10.4% (inactive).

Usually inhibition stands for the change of the read-out against control, counted positive when it falls.

Source of the values: PubChem BioAssay.
